Screening data from PubChem.
TRPV1 PAM: HTS Assay for Compounds that Act as Potentiators of the Vanilloid Receptor 1; Transient receptor potential cation channel subfamily V member 1 (Homo sapiens), Q8NER1; TRPV1-expressing cells, Fluo-8 calcium influx, capsaicin EC20 potentiation; potentiation, % at 8.33 µM; hit rate 0.02% among 320,000; AID 540277, 2011; in the data active = potentiation above about 80%; inconclusive = between about 30% and that limit; also: 0% is about no effect
Target sequence (Q8NER1 whole entry, looked up): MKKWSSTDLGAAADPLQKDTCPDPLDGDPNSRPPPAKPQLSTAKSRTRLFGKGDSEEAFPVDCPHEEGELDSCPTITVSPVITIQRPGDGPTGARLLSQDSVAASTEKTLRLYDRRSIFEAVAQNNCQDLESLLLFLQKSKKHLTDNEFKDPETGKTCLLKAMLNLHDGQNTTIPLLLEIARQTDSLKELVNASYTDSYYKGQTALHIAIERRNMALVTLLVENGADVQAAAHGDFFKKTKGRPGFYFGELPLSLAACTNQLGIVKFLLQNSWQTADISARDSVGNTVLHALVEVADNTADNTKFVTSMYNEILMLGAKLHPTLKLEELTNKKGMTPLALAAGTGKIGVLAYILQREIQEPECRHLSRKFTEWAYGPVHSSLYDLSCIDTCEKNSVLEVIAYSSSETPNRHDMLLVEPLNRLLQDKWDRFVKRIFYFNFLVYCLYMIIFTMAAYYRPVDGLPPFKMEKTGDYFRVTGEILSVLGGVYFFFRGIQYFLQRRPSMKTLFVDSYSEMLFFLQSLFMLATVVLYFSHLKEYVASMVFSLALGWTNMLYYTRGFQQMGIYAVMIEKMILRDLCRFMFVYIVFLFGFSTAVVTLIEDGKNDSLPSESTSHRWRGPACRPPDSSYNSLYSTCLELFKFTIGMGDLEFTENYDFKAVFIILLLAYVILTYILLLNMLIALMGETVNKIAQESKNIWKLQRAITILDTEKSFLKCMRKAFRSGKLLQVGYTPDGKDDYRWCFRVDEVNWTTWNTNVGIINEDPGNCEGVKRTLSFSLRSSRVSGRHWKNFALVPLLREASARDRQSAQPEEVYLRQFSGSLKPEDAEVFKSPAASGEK
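Fluo-8 calcium influx in TRPV1-expressing cells, kinetic read (ex 480/em 520 nm). Compound added and read 3 min for agonist activity, followed by capsaicin at EC20 final and 2 min further read for enhancement.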
MBNL1-CUG inh: qHTS Assay for Inhibitors of MBNL1-poly(CUG) RNA binding; Potency, µM (titrated, usually from 57.5 µM), inactives show at the highest dose activity change, negative = inhibition, usual class: inhibitors; Muscleblind-like protein 1 (Homo sapiens), Q9NR56; AID 2675, 2010; hit rate 0.036% among 280,000; TR-FRET MBNL1-His/biotin-(CUG)12 binding, 665/545 ratio; active = well fitted inhibition curve with a large enough effect in the signal ratio, with a control signal flat, not every such curve was filed as active; inconclusive = small, poorly fitted or top-dose-only effect, or effect the other way, or a change in a side signal; inactive = no such curve, though single readings can be large or run the other way; the % refers to the signal ratio; also: potency is read from the fitted curve at half-maximal effect; % is scaled to controls: 0 for no effect and ±100 for the full control effect
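TR-FRET between His-tagged MBNL1 and biotin-(CUG)12 RNA, detected with Tb anti-His antibody (0.055 ng/ul) and streptavidin-XL665 (5 nM), 60 min at room temperature. Compounds titrated 92 nM to 58 uM; 665/545 nm ratio normalized to buffer and complex controls.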
TRPV1 ag: HTS Assay for Compounds that Act as Agonists of the Vanilloid Receptor 1 | activation, % at 8.33 µM | Transient receptor potential cation channel subfamily V member 1 (Homo sapiens), Q8NER1 | hit rate 0.19% among 320,000 | TRPV1-expressing cells, Fluo-8 calcium influx, agonist mode; in the data active = activation above about 80%; inconclusive = between about 30% and that limit; also: 0% is about no effect
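Cells expressing TRPV1 were dye-loaded with Fluo-8 and read kinetically: 10 s baseline, 3 min after compound (agonist portion), then 2 min after EC20 capsaicin (allosteric enhancer portion). Calcium-bound dye fluorescence at 480/520 nm.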
hERG WT inh: qHTS for Inhibitors of KCHN2 3.1: Wildtype qHTS | activity change, % at 1.84 µM | Voltage-gated inwardly rectifying potassium channel KCNH2 (Homo sapiens), Q12809 | U2OS, BacMam KCNH2, thallium flux FluxOr; stronger effect = lower value | hit rate 0.37% among 340,000 | AID 720551, 2013;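 active = maximum activity change below -70%; inconclusive = maximum activity change between -70% and -50%; inactive = maximum activity change above -50%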; also: % is scaled to controls: 0 for no effect and ±100 for the full control effect
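U2OS cells transduced with wild-type KCNH2 virus are loaded with FluxOr dye for 45 min, and thallium flux is measured in kinetic reads before and after stimulation buffer. Rate constants are normalized to DMSO controls.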
KCNH2 3.1 inh: qHTS for Inhibitors of KCHN2 3.1: Mutant qHTS; AID 720553, 2013; hit rate 0.95% among 340,000; activity change, % (tested at about 1.8 µM); Potassium voltage-gated channel subfamily H member 2, brain isoform KCNH2 3.1 (human); U2OS KCNH2 3.1, thallium flux FluxOr; stronger effect = lower value;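 active = maximum activity change below -70%; inconclusive = maximum activity change from -70% to -50%; inactive = maximum activity change above -50%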;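 also: thallium influx rate constant from kinetic fluorescence after stimulation buffer; % is scaled to controls: 0 for no effect and ±100 for the full control effect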
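Virally transduced U2OS (3.1 isoform, 4 h infection in dark at RT) → overnight 37 C → FluxOr + Red40 in HBSS/HEPES, 45 min → stimulation buffer, 2 min kinetic read → rate constant vs DMSO controls.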
Active calls of the source: *; i = inactive; ? = inconclusive; / = no result given; + = active, no number. An excerpt weighted towards active compounds, which were near 1.3% of everything screened.

SMILES	TRPV1 PAM	MBNL1-CUG inh	TRPV1 ag	hERG WT inh	KCNH2 3.1 inh
CC(C)CC1NC(=O)N(CC(=O)Nc2cc(F)ccc2F)C1=O (configuration not stated)	4	/	3	3	0
COc1ccc(-c2cc(=O)oc3cc(OC(C)C(=O)NCc4ccccn4)ccc23)cc1 (configuration not stated)	1	?	0	-12	6
CCOC(=O)C1(Cc2cccc(OC)c2)CCN(Cc2ccc(OC)c(O)c2)CC1	-5	4%	26	28	-77*
COc1ccc(S(=O)(=O)N2CCC(C(=O)NCCC(=O)NCc3cccnc3)CC2)cc1	/	/	/	-74*	-9
CCOC(=O)N1CCN(C(=O)CNS(=O)(=O)c2cccs2)CC1	-8	-2%	-4	-9	1
CCc1ccc2c(CN3CCN(S(=O)(=O)c4cccs4)CC3)cc(=O)oc2c1	-3	-10%	6	-8	1
Cc1cc(C)cc(C(=O)OCC(=O)NC(=O)NC2CCCC2)c1	-3	/	7	-8	-8
Cc1c(C)c2c(c(C)c1O)CCC(C)(C(=O)O)O2 (configuration not stated)	-8	/	3	-11	7
Cc1coc2c(C)c3oc(=O)c(CCC(=O)N4CCC(C(=O)NCCCC(=O)O)(c5ccccc5)CC4)c(C)c3cc12	18	-3%	-4	-21	-197*
CCOc1cc(/C=C(\CC(=O)O)c2nc3ccccc3s2)ccc1OCC(=O)Nc1cccc(C(F)(F)F)c1	/	/	/	-258*	-26
CN1CCN(C2=CC3=CC(=C(C#N)C#N)CCC3CC2)CC1 (configuration not stated)	-5	?	184*	-22	?
COC(=O)C(C)Oc1ccc(-c2nccc(-c3ccccn3)n2)cc1 (configuration not stated)	-23	-9%	8	1	-4
CCOC(=O)c1ncccc1NC(=O)CC(=O)Nc1cccnc1C(=O)OCC	/	/	/	-8	28
CCN(CC)c1ccc(/C=N/NC(=O)c2nnn(-c3nonc3N)c2CN(C)C2CCCCC2)cc1	/	/	/	-17	-88*
CCCCCCN1C[C@H](O)[C@@H](n2cc(C3CC3)nn2)C[C@@H]1c1ccc(OC)cc1	/	/	/	?	-117*
CCc1ccc(CN2CCC(n3nccc3NC(=O)c3ccc4c(c3)OCO4)CC2)cc1	12	-1%	0	?	-106*
Cc1ccc(-n2nc(C(=O)N3CCOCC3)cc2-c2ccc(Cl)cc2)cc1	1	3%	89*	-32	?
O=Cc1ccc(Oc2cnccn2)cc1	0	-2%	0	i	-12
O=C(COc1ccc(Cl)cc1Br)OCC(=O)c1ccc[nH]1	/	/	/	-12	-2
O=C(Cc1cccs1)Nc1cccc(-c2ccc3nncn3n2)c1	85*	?	3	-13	2
COc1cc2c(oc(=O)c3cc(C)cc(OC)c32)c2c(C3OC(C)C(O)C(C)(O)C3O)ccc(O)c12 (configuration not stated)	/	/	/	-4	-17
N#Cc1ccc(CN2CCN(C(=O)c3ccccc3)CC2)c(Cl)c1	-10	1%	5	19	4
CCOC(=O)c1ccc(NC(=O)c2cc3c(s2)CCC3)cc1	-12	66%	106*	6	10
COc1ccc(N)c2c1C(=O)c1ccccc1C2=O	0	?	-5	-10	-98*
CC(=O)N/C(=C\c1ccccc1)C(=O)OCC(=O)N(CC(C)C)c1c(N)n(Cc2ccccc2)c(=O)[nH]c1=O	3	/	3	-2	8
SMILES	TRPV1 PAM	MBNL1-CUG inh	TRPV1 ag	hERG WT inh	KCNH2 3.1 inh
CCOc1ccccc1NC(=O)CCCn1cc([N+](=O)[O-])cn1	-5	/	-1	4	1
CCCN1CCC(CCOc2ccccc2)(C(=O)OCC)CC1	1	-4%	5	20	-21
CCc1cc2c(CN3CCN(Cc4ccccc4)CC3)cc(=O)oc2cc1O	3	-5%	3	15	0
O=C(CSc1cccc[n+]1[O-])Nc1c(Br)cc([N+](=O)[O-])cc1Br	-1	?	-1	-2	-133*
CCc1ccccc1NC(=S)N(CCOC)C(C)c1ccco1 (configuration not stated)	-11	-2%	-3	1	3
CCN(C(=O)COC(=O)c1cncc(Br)c1)C1CCS(=O)(=O)C1 (configuration not stated)	80*	7%	6	-1	-10
Cn1c2ccccc2c2ncn(Cc3ccc(F)cc3)c(=O)c21	-3	/	80*	-1	4
C=CCn1c(SC(C)C(=O)Nc2ccc(F)c(F)c2F)nnc1C1CC1 (configuration not stated)	6	/	2	-8	-128*
Cc1ccc(C)c(S(=O)(=O)c2c[nH]c(=S)[nH]c2=O)c1	4	-13%	-3	-30	-82*
O=C(COc1ccc(-c2ccccc2)cc1)N1CCN(S(=O)(=O)Cc2ccccc2)CC1	-11	-4%	-2	-3	-75*
Cc1cccc(/C=N/n2c(-c3ccncc3)n[nH]c2=S)c1	?	-3%	2	-3	-70*
O=C(Nc1ccccc1NC(=O)c1ccccc1F)c1ccccc1F	-33	-3%	-2	-89*	14
COc1cc(C)ccc1OCCOc1c(C)cc(Cl)cc1Cl	-1	/	3	-33	-2
O=C(Nc1ccccc1)N1CCCN(c2nccc(C(F)(F)F)n2)CC1	-4	-4%	87*	-6	1
COc1c(C)cc(Br)cc1C(=O)Nc1ccccc1N1CCN(C(=O)c2ccccc2)CC1	15	-6%	14	2	-4
COc1ccc(CCNCC(=O)Nc2ccc(C)c(Br)c2)cc1OC	-8	-2%	29	13	-72*
COc1ccc(N2CCN(c3ncnc4scc(-c5ccccc5)c34)CC2)cc1	-2	4%	0	4	-23
COc1cccc(C(=O)CN2C3=NCCCN3c3ccccc32)c1	9	-4%	2	-6	-93*
O=C1CCCCN1CCC(=O)N1CCCC(Nc2ccccc2)C1 (configuration not stated)	7	4%	0	3	-5
CCOC(=O)C1(Cc2ccc(Cl)cc2)CCN(CCCn2cccn2)CC1	2	-5%	2	-45	-119*
Cc1cccc(/C(N)=N/OC(=O)c2ccc3c(c2)OCO3)c1	-2	-6%	4	-105*	-5
